Assay results reported in PubChem BioAssay.
The source made the active and inactive calls.

Legend:
[1] = optical density shifts of acrAB sulA E. coli – strain DRC41, OD650, 48 h, E. coli filamentation inducer project, primary screen (AID 1152); conditions: higher = more signal, called active from +8 up or from −8 down;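 also: E. coli MC1000 strain DRC41 lacking acrAB efflux pump and sulA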
[2] = probe aLefty1 binding on compound microarray – biochemical, small-molecule microarray, 635/667 nm fluorescence, primary screen (AID 1153); conditions: higher = more signal;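 also: score merges spot fluorescence with signal-to-noise ratio from the scanned slide images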
[3] = plasmodial surface anion channel blockers, osmotic lysis – cell-based, P. falciparum Indochina, OD700, 1 h, primary screen (AID 1154); conditions: P. falciparum Indochina infected RBC osmotic lysis, higher = more signal, called active from +8 up or from −8 down
[4] = plasmodial surface anion channel blockers, osmotic lysis – cell-based, P. falciparum Indochina, OD700, 2 h, primary screen (AID 1155);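 also: lysis reports solute entry through the parasite surface anion channel PSAC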; conditions: P. falciparum Indochina infected erythrocytes, higher = more signal, called active from +8 up or from −8 down
[5] = changes in parasitized red cell lysis, either direction – P. falciparum Indochina, OD700, 3 h, PSAC antagonist project, primary screen (AID 1156); conditions: P. falciparum-infected erythrocytes, osmotic lysis, higher = more signal, called active from +8 up or from −8 down
[6] = plasmodial surface anion channel blockers, osmotic lysis – cell-based, P. falciparum Indochina, OD700, 18 h, primary screen (AID 1157); conditions: P. falciparum Indochina infected erythrocytes, osmotic lysis OD700, 18 h; higher = more signal, called active from +8 up or from −8 down
[7] = S6 kinase pathway phospho-S6 level changes – cell-based, A549, cytoblot, luminescence, serum-stimulated, primary screen (AID 1158); conditions: 5 h, higher = more signal;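 also: serum-stimulated A549 lung adenocarcinoma cells; signal is phosphorylated S6 detected by cytoblot immunostaining with HRP secondary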
[8] = biological target: NADPH oxidase 2 (Homo sapiens) (UniProt P04839); assay: compounds shifting NOX2 Amplex Red fluorescence – cell-based, HEK293-NOX2, PMA-stimulated, NOX inhibitor project, primary screen (AID 1159); conditions: 45 min, higher = more signal, called active from +8 up or from −8 down; also: test concentration not given here
[9] = biological target: NADPH oxidase 4 (Homo sapiens) (UniProt Q9NPH5); assay: compounds shifting NOX4 Amplex Red fluorescence – cell-based, HEK293-NOX4, tetracycline-induced, NOX inhibitor project, primary screen (AID 1160); conditions: HEK293-NOX4, Amplex Red H2O2 fluorescence, 45 min; higher = more signal, called active from +8 up or from −8 down
[10] = biological target: NADPH oxidase 5 (Homo sapiens) (UniProt Q96PH1); assay: compounds shifting NOX5 Amplex Red fluorescence – cell-based, HEK293-NOX5, NOX inhibitor project, primary screen (AID 1161); conditions: HEK293-NOX5, ionomycin, 45 min, higher = more signal
Sequence of NADPH oxidase 5 (Homo sapiens) (Q96PH1 whole entry, looked up): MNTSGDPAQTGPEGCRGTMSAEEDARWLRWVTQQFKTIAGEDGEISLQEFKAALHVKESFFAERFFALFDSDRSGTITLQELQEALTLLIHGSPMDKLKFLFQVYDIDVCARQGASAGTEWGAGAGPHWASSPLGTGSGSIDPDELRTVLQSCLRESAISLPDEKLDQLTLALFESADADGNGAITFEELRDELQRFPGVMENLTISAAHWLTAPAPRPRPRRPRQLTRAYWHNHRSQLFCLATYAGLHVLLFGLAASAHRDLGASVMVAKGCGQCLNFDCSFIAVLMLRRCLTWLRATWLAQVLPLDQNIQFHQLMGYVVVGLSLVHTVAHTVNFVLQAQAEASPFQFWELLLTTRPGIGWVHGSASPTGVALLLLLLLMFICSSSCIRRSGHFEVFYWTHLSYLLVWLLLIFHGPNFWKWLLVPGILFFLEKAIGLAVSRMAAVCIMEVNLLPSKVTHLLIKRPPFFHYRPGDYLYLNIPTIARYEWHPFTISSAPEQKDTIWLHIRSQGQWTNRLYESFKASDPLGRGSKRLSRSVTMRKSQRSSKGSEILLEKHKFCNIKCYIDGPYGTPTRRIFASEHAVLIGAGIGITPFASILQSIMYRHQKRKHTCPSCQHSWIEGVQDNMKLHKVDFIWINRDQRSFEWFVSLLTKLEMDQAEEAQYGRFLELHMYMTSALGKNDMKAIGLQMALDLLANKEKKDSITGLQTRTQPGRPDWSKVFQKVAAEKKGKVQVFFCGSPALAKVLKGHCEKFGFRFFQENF

Sequence of NADPH oxidase 2 (Homo sapiens) (P04839 whole entry, looked up): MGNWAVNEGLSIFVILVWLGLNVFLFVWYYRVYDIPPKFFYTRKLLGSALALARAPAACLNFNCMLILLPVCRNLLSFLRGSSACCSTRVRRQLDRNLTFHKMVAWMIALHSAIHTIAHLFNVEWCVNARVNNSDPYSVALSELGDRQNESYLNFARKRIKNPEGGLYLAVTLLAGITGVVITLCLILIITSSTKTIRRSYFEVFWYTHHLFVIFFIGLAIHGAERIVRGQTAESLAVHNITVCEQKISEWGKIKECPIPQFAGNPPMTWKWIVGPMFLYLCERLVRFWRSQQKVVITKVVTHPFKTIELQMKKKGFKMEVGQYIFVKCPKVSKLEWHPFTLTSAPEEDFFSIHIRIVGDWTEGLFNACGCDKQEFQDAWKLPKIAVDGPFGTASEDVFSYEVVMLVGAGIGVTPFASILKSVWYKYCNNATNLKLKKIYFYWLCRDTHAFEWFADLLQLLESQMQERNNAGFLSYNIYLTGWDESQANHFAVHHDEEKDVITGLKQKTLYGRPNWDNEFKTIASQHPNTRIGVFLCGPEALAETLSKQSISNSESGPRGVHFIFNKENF
Sequence of NADPH oxidase 4 (Homo sapiens) (Q9NPH5 whole entry, looked up): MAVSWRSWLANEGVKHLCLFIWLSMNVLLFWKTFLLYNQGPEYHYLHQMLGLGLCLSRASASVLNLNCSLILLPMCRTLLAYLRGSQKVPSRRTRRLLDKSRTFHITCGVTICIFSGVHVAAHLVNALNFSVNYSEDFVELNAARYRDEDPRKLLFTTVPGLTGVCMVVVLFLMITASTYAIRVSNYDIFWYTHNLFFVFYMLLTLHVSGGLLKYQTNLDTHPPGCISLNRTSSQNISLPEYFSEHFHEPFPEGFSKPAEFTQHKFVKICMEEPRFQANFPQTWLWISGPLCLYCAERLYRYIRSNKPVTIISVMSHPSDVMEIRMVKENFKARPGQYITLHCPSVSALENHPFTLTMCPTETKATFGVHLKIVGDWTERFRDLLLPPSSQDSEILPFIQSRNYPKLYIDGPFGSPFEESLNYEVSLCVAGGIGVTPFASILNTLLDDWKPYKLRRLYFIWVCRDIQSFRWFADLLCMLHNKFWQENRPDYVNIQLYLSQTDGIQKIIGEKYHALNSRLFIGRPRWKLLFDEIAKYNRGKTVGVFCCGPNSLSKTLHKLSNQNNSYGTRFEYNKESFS

Structure (SMILES)	z-score [1]	composite z-score [2]	z-score [3]	z-score [4]	z-score [5]	z-score [6]	z-score [7]	z-score [8]	z-score [9]	z-score [10]
O=C(NCC(F)(F)F)[C@@H]1c2ccccc2C(=O)N(C2CCCCC2)[C@H]1c1ccc(CO)cc1	-0.36 (inactive)	-0.146	0.732 (inactive)	-0.243 (inactive)	0.0266 (inactive)	0.18 (inactive)	-0.216	0.292 (inactive)	-0.755 (inactive)	0.211
CCCCN1CC=CC23O[C@@H]4C=CCOC(=O)[C@@H]4[C@H]2C(=O)N(CCCCCO)[C@@H]3C1=O (stereo not given in full)	0.504 (inactive)	0.749	1.25 (inactive)	0.882 (inactive)	1.22 (inactive)	0.529 (inactive)	0.0401	0.872 (inactive)	0.381 (inactive)	1.37
CC(C)c1ccc(NN2C(C(O)C(c3ccccc3)c3ccccc3)C=CC3C(=O)N(c4ccccc4)C(=O)C32)cc1 (stereo not given)	-1.98 (inactive)	0.497	0.363 (inactive)	1.32 (inactive)	0.771 (inactive)	0.948 (inactive)	-0.582	-1 (inactive)	-4.56 (inactive)	-4.98
C=CC[C@@]1(C(=O)NCc2ccccc2)N=C(c2ccc(OCCCO)cc2)O[C@@H]1c1ccccc1N=[N+]=[N-]	-0.304 (inactive)	0.869	33.3 (active)	31.1 (active)	3.73 (inactive)	8.16 (active)	-0.126	-1.88 (inactive)	1.29 (inactive)	-0.965
O=C1[C@H]2C=C(Br)[C@H](C[C@@H]2OCCCCO)[C@@]12CO2	-1.11 (inactive)	0.0911	1.31 (inactive)	0.317 (inactive)	1.17 (inactive)	-0.0393 (inactive)	-0.401	0.45 (inactive)	0.602 (inactive)	0.188
COc1ccc(C(=O)Nc2ccc(CN3C(=O)[C@@]4(O[C@@H](CCn5cc([C@H](O)c6ccccc6)nn5)[C@H]([Si](C)(C)c5ccc(OC)cc5)[C@H]4C)c4ccccc43)cc2)cc1	-0.203 (inactive)	0.191	19.8 (active)	5.6 (inactive)	2.08 (inactive)	1.43 (inactive)	0.134	0.295 (inactive)	0.709 (inactive)	2.2
COCCn1c(C(=O)N2CCCC2)cc2c1C[C@H]1CN(C(=O)c3ccccc3)[C@@](Cc3ccc(F)cc3)(C(=O)OC)[C@@H]21	-1.33 (inactive)	0.237	1.15 (inactive)	0.137 (inactive)	2.62 (inactive)	0.642 (inactive)	-0.0267	0.236 (inactive)	0.191 (inactive)	-4.43
[N-]=[N+]=Nc1ccccc1[C@H]1OC(c2ccc(OCCCO)cc2)=N[C@@]1(Cc1ccccc1)C(=O)O	0.409 (inactive)	0.346	32 (active)	27.2 (active)	1.65 (inactive)	7.43 (inactive)	-0.259	-0.0311 (inactive)	1.5 (inactive)	1.75
C=CCNC(=O)[C@@H]1[C@H]2C(=O)O[C@H](c3ccccc3)[C@H](c3ccccc3)N2[C@H](c2ccccc2OCCO)[C@@]12C(=O)N(C(=O)OCCOC)c1ccc(C#CCNC(N)=O)cc12	-0.302 (inactive)	0.395	3.09 (inactive)	0.483 (inactive)	1.3 (inactive)	0.466 (inactive)	0.425	1.77 (inactive)	1.54 (inactive)	-0.131
O=C(C1N=C(c2ccc(OCCCO)cc2)N(c2ccccc2)O1)N1CCOCC1 (stereo not given)	1.72 (inactive)	0.0721	24.4 (active)	4.44 (inactive)	-0.593 (inactive)	-0.121 (inactive)	1.75	-3.16 (inactive)	-0.258 (inactive)	-0.432
C[C@]1(C(=O)NC2CC2)c2ccccc2C(=O)N(Cc2cc(C(F)(F)F)cc(C(F)(F)F)c2)[C@H]1c1ccc(CO)cc1	1.4 (inactive)	0.0278	7.52 (inactive)	1.18 (inactive)	1.26 (inactive)	0.599 (inactive)	0.049	-1.25 (inactive)	0.222 (inactive)	1.06
C=C(CCCC)C(=O)CC[C@@H](OC(=O)c1cccnc1)c1ccc(CO)o1	-0.367 (inactive)	-0.289	3.22 (inactive)	0.449 (inactive)	0.873 (inactive)	0.258 (inactive)	0.264	0.341 (inactive)	-0.942 (inactive)	-1.04
CN1C(=O)C2C=CC(C(O)C3CCCCC3)N(Nc3ccc([N+](=O)[O-])cc3[N+](=O)[O-])C2C1=O (stereo not given)	-1.06 (inactive)	0.181	1.72 (inactive)	0.519 (inactive)	-0.226 (inactive)	0.532 (inactive)	-0.511	-1.18 (inactive)	0.889 (inactive)	0.414
C=CCN(Cc1ccccc1)C(=O)C(c1cccs1)N(CCOCCO)C(=O)/C=C\C(=O)O (stereo not given)	2.73 (inactive)	-0.191	2.39 (inactive)	-0.398 (inactive)	0.213 (inactive)	-0.281 (inactive)	3.21	-0.00856 (inactive)	-0.515 (inactive)	-0.659
O=C1C2C=CC(C(O)C3CCCCC3)N(Nc3ccc([N+](=O)[O-])cc3)C2C(=O)N1c1ccccc1 (stereo not given)	-1.13 (inactive)	0.455	21.3 (active)	4.73 (inactive)	4.92 (inactive)	1.42 (inactive)	-0.185	-1.03 (inactive)	-3.38 (inactive)	-4.06
COc1ccc(C(O)C2C=CC3C(=O)NC(=O)C3N2Nc2ccccn2)c2ccccc12 (stereo not given)	-1.07 (inactive)	-0.0625	0.496 (inactive)	0.437 (inactive)	-0.139 (inactive)	0.977 (inactive)	-0.841	-0.387 (inactive)	-3.5 (inactive)	-2.08
O=C1C[C@]2(c3ccc([N+](=O)[O-])cc3)C(=O)N(CCN3CCOCC3)c3cc(CO)ccc3[C@H]2N1C1CCCCC1	0.918 (inactive)	-0.0108	1.23 (inactive)	-0.837 (inactive)	-0.584 (inactive)	-0.507 (inactive)	1.51	-0.791 (inactive)	-0.0781 (inactive)	1.18
COC(=O)C(CC#Cc1ccc2c(c1)[C@]1(C(=O)N2)[C@H](C(=O)O)[C@H]2C(=O)O[C@H](c3ccccc3)[C@H](c3ccccc3)N2[C@@H]1c1ccc(O)cc1)C(=O)OC	-0.818 (inactive)	0.145	1.83 (inactive)	-0.038 (inactive)	-0.15 (inactive)	-0.0548 (inactive)	0.148	0.699 (inactive)	-0.0438 (inactive)	0.921
CC(CO)N1C(=O)[C@@H]2C3C(=O)OCCC/C=C\[C@H]3OC23C=CCN(c2ccc4ccccc4c2)C(=O)[C@@H]13 (stereo not given in full)	0.453 (inactive)	-0.147	1.07 (inactive)	0.0843 (inactive)	1.87 (inactive)	0.011 (inactive)	-0.13	1.03 (inactive)	-0.0122 (inactive)	1.97
COCCOC(=O)N1C(=O)[C@@]2(c3cc(C#CC4=CCCCC4)ccc31)[C@H](C(=O)N1CCc3cc(OC)c(OC)cc3C1)[C@H]1C(=O)O[C@H](c3ccccc3)[C@H](c3ccccc3)N1[C@@H]2c1ccc(OCCO)cc1	-0.332 (inactive)	0.0752	3.71 (inactive)	1.19 (inactive)	-0.129 (inactive)	0.801 (inactive)	0.261	1.77 (inactive)	1.18 (inactive)	0.669
CCCC#C[Si](O[C@H](CC)c1cn([C@H](CO)Cc2ccccc2)nn1)(C(C)C)C(C)C	1.12 (inactive)	0.145	0.442 (inactive)	0.479 (inactive)	-1.31 (inactive)	0.752 (inactive)	-0.675	0.819 (inactive)	0.272 (inactive)	0.493
C#CCN(CC=C(C)C)[C@H](CO)c1ccccc1	0.0373 (inactive)	0.213	-0.214 (inactive)	-1.3 (inactive)	-0.717 (inactive)	-2.12 (inactive)	1.22	-0.0535 (inactive)	-0.102 (inactive)	-1.84
C=CCOC(=O)[C@@H]1[C@H]2C(=O)O[C@H](c3ccccc3)[C@H](c3ccccc3)N2[C@H](c2ccc(OCCOC(=O)[C@@H]3C[C@@H]4C(=O)N[C@@H](CCCCN(C)C)C(=O)N4[C@@H]3c3ccc(O)cc3)cc2)[C@@]12C(=O)Nc1ccc(I)cc12	-0.193 (inactive)	-0.012	-1.43 (inactive)	0.997 (inactive)	3.77 (inactive)	0.374 (inactive)	-0.381	1.36 (inactive)	0.636 (inactive)	0.167
CCOC(=O)C[C@H]1[C@H](OC(=O)Cc2ccc3c(c2)OCO3)[C@@H](NC(=O)c2ccc3ccccc3c2)c2cc(OCCCO)ccc2N1C(=O)c1ccccc1	1.87 (inactive)	0.0479	4.03 (inactive)	0.522 (inactive)	-0.552 (inactive)	0.26 (inactive)	0.0043	-0.363 (inactive)	0.321 (inactive)	-2.56
CC(C)C[C@@H]1NC(=O)[C@H]2C[C@@H](C(=O)NCCCCCCN(C)C)[C@@H](c3ccc(O)cc3)N2C1=O	-0.655 (inactive)	-0.0573	0.977 (inactive)	-0.116 (inactive)	-0.0599 (inactive)	-0.288 (inactive)	-0.384	0.193 (inactive)	0.268 (inactive)	0.0226
